Assay results: PubChem BioAssay (EPA / NIEHS)
Records with an inconclusive call do not appear. Where a structure was tested more than once in an assay, its records may differ in their call. Active and inactive are the calls of the source. Rule for the calls, unless noted: active = hit-call score of the fitted dose curve at least 0.9, where 1 is the maximum; inconclusive = response in the unintended direction; inactive = score below 0.9.

Experiments:
[1] = read-out: xenobiotic metabolism (CYP1A2), CYP1A2 (gene 1544); assay: CLD_CYP1A2_24hr: CellzDirect (CLD) Gene Expression Assay for xenobiotic metabolism (CYP1A2) at 24 hours (AID 2283683)
Procedure, shortened: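 CYP1A2 mRNA induction measured by quantitative nuclease protection (chemiluminescent) in human primary hepatocytes 24 h after multi-concentration chemical dosing with daily fresh solutions. DMSO (0.2%) baseline; positive-direction fitting; morphology-based cytotoxicity noted.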

[2] = read-out: ABC Transporter (ABCB1), ABCB1 (gene 5243); assay: CLD_ABCB1_24hr: CellzDirect (CLD) Gene Expression Assay for ABC Transporter (ABCB1) at 24 hours (AID 2283684);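 for AC50: potency for increase in ABCB1 mRNA relative to DMSO vehicle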
Procedure, shortened: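 ABCB1 mRNA induction versus 0.2% DMSO vehicle was read by qNPA chemiluminescence at 24 h. Cultured human hepatocytes from two donor preparations received daily fresh dosing, and phase-contrast cytotoxicity calls were annotated alongside the data.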

[3] = read-out: Cytochrome P450 3A4 (Homo sapiens) (UniProt P08684); assay: CLD_CYP3A4_48hr: CellzDirect (CLD) Gene Expression Assay for xenobiotic metabolism (CYP3A4) at 48 hours (AID 2283698)
Procedure, shortened: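 CYP3A4 induction read by qNPA chemiluminescence after 48 h, with fresh dosing solutions on consecutive days, in cultured human hepatocytes (two donors). Vehicle 0.2% DMSO as baseline; microscopy-based cytotoxicity annotated yes/no alongside data.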

[4] = read-out: Cytochrome P450 2B6 (Homo sapiens) (UniProt P20813); assay: CLD_CYP2B6_48hr: CellzDirect (CLD) Gene Expression Assay for xenobiotic metabolism (CYP2B6) at 48 hours (AID 2283699);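 note: actives raise transcript level above DMSO so potency reflects induction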
Procedure, shortened: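 CYP2B6 transcript induction, read by quantitative nuclease protection (S1 digestion, chemiluminescent detection) 48 h after dosing, is fitted upward against 0.2% DMSO. Cultured human liver primary cells, two donor preparations, received fresh chemical daily over multiple concentrations.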

[5] = read-out: xenobiotic metabolism (CYP1A1), CYP1A1 (gene 1543); assay: CLD_CYP1A1_48hr: CellzDirect (CLD) Gene Expression Assay for xenobiotic metabolism (CYP1A1) at 48 hours (AID 2283705)
Procedure, shortened: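 CYP1A1 transcript measured by quantitative nuclease protection (chemiluminescent) 48 h after two daily treatments of human hepatocyte cultures, versus 0.2% DMSO. Morphology-based cytotoxicity flags accompany data; two donor preparations used.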

[6] = read-out: Glyceraldehyde-3-phosphate dehydrogenase (Homo sapiens) (UniProt P04406); assay: CLD_GAPDH_48hr: CellzDirect (CLD) Gene Expression Assay for Baseline Control (Glyceraldehyde 3-phosphate dehydrogenase) at 48 hours (AID 2283706);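 note: active means higher GAPDH mRNA than DMSO vehicle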
Procedure, shortened: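 GAPDH baseline-control readout: qNPA chemiluminescent mRNA quantitation in human liver primary cells 48 h after daily dosing on two consecutive days, vehicle 0.2% DMSO; gain of signal fitted against DMSO, cytotoxicity flagged by phase-contrast morphology.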

[7] = read-out: alkyl and aryl transferase (GSTA2), GSTA2 (gene 2939); assay: CLD_GSTA2_48hr: CellzDirect (CLD) Gene Expression Assay for alkyl and aryl transferase (GSTA2) at 48 hours (AID 2283708);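 note: active means mRNA induction above DMSO vehicle baseline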
Procedure, shortened: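 GSTA2 mRNA quantified by qNPA chemiluminescence in human primary hepatocyte lysates after 48 h of daily fresh chemical dosing. Increases fitted against 0.2% DMSO vehicle baseline; cytotoxicity from morphology annotated yes/no.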

[8] = CEETOX_H295R_MTT_cell_viability: Viability Assessment in the CeeTox HT-H295R MTT Assay (AID 2283718; active = hit-call score of the fitted dose curve at least 0.9, where 1 is the maximum; inactive = score below 0.9;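 for AC50: curve fitted both ways so AC50 may mark viability loss or gain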)
Procedure, shortened: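 Human H295R adrenal cells, prestimulated 48 h with 10 uM forskolin, were exposed 48 h to chemicals in 0.1% DMSO. Viability was measured in the same wells by MTT (0.5 mg/ml, 4 h, 37 C), absorbance 570/650 nm, as percent of controls.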

[9] = Tanguay_ZF_120hpf_ActivityScore_legacy: (Legacy) Oregon State University Tanguay Lab 120 Hour Post-fertilization zebrafish Assay Score for Activity (AID 2283742);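 for AC50: dechorionated Tropical 5D wild-type zebrafish embryos held singly per well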
Procedure, shortened: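 Dechorionated 5D embryos, one per well, static exposure 6–120 hpf, 28C, sealed and dark; final DMSO 0.64% (vol/vol). Brightfield binary scoring of mortality plus 18 endpoints; gain-of-signal fit versus DMSO baseline.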

[10] = read-out: alkyl and aryl transferase (GSTA2), GSTA2 (gene 2939); assay: CLD_GSTA2_24hr: CellzDirect (CLD) Gene Expression Assay for alkyl and aryl transferase (GSTA2) at 24 hours (AID 2283693)
Procedure, shortened: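 GSTA2 transcript levels were quantified by quantitative nuclease protection assay in primary human hepatocytes 24 h after daily dosing with fresh solutions at multiple concentrations; 0.2% DMSO vehicle as baseline, cytotoxicity flagged morphologically.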

[11] = read-out: sulfotransferase (SULT2A), SULT2A1 (gene 6822); assay: CLD_SULT2A_24hr: CellzDirect (CLD) Gene Expression Assay for sulfotransferase (SULT2A) at 24 hours (AID 2283694)
Procedure, shortened: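 mRNA is measured by qNPA: probe hybridisation, S1 nuclease digestion, chemiluminescence, in lysates from human primary hepatocytes harvested 24 h after daily dosing. Vehicle was 0.2% DMSO. Phase-contrast microscopy flagged cytotoxicity (yes/no).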

[12] = STM_H9_CystineISnorm_perc: Stemina devTOX quickPredict H9 human embryonic stem cell (hESC)-based Assay for Cystine (CYSS) Metabolite Biomarker, Normalized (AID 2283713; active = hit-call score of the fitted dose curve at least 0.9, where 1 is the maximum; inactive = score below 0.9)
Procedure, shortened: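 Cells are held undifferentiated and treated for 72h, receiving fresh medium with compound every 24h. Cystine secreted during the final day is quantified by UPLC-HRMS against a labeled spike-in, then expressed relative to the DMSO vehicle median.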

[13] = CLD_ACTIN_48hr: CellzDirect (CLD) Gene Expression Assay for Baseline Control (Actin) at 48 hours (AID 2283702)
Procedure, shortened: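 Background-control actin mRNA read by qNPA chemiluminescence at 48 h. Human hepatocyte cultures from two donors received fresh multi-concentration chemical doses daily for two days; 0.2% DMSO served as vehicle baseline.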

[14] = read-out: organic anion transporter (SLCO1B1), SLCO1B1 (gene 10599); assay: CLD_SLCO1B1_48hr: CellzDirect (CLD) Gene Expression Assay for organic anion transporter (SLCO1B1) at 48 hours (AID 2283707)
Procedure, shortened: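 SLCO1B1 transcript quantified by qNPA with chemiluminescent readout after 48 h of once-daily chemical exposure. Cultured human primary hepatocytes came from two donors, with 0.2% DMSO vehicle; positive-direction fitting against DMSO, cytotoxicity flagged by morphology.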

[15] = STM_H9_OrnCyssISnorm_ratio: Stemina devTOX quickPredict H9 human embryonic stem cell (hESC)-based Assay for Ornithine (ORN):Cystine (CYSS) Ratio (AID 2283714)
Procedure, shortened: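 UPLC-HRMS of spent media: ORN/CYSS ratio of internal-standard-normalized percentages, DMSO (0.1%) baseline. Pluripotent H9 hESCs, 72h exposure, daily re-dosing with fresh media; last 24h media collected.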

[16] = read-out: Glyceraldehyde-3-phosphate dehydrogenase (Homo sapiens) (UniProt P04406); assay: CLD_GAPDH_24hr: CellzDirect (CLD) Gene Expression Assay for Baseline Control (Glyceraldehyde 3-phosphate dehydrogenase) at 24 hours (AID 2283692)
Procedure, shortened: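 GAPDH baseline-control readout: qNPA chemiluminescent mRNA signal in human primary hepatocytes harvested 24 h after daily dosing, normalised to 0.2% DMSO with positive fitting direction; cytotoxicity annotated by phase-contrast morphology.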

Measured: AC50

Chain of Cytochrome P450 3A4 (Homo sapiens) (P08684 whole entry, looked up): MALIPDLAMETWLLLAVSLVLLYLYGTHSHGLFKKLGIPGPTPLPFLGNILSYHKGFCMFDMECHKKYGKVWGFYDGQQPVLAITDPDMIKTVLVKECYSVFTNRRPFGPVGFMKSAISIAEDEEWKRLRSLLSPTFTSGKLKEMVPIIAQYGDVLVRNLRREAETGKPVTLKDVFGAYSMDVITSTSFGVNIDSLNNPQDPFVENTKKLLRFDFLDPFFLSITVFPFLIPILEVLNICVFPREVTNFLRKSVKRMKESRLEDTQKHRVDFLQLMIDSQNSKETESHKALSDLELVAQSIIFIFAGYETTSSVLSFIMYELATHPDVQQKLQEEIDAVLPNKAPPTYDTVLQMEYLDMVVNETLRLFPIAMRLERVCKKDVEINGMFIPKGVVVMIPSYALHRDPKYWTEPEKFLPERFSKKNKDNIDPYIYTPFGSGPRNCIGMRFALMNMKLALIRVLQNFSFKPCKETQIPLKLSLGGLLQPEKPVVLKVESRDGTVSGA
Chain of Glyceraldehyde-3-phosphate dehydrogenase (Homo sapiens) (P04406 whole entry, looked up): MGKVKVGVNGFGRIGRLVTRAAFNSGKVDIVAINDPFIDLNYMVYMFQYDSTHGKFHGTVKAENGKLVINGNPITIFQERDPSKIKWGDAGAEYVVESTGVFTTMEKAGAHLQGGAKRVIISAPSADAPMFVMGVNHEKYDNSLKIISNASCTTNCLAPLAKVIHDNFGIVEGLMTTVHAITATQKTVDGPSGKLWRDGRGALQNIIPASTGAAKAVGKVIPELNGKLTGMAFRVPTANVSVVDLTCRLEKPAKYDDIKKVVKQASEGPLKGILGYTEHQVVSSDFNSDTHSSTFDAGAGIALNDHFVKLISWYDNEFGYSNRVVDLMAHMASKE

CCCN(CCOc1c(Cl)cc(Cl)cc1Cl)C(=O)n1ccnc1
inactive: [6] | [7] | [8] | [9]
active: [1] 378 nM | [2] 32700 nM | [3] 432 nM | [4] 128 nM | [5] 458 nM | [8] 50000 nM

CCC(C)Nc1c([N+](=O)[O-])cc(C(C)(C)C)cc1[N+](=O)[O-] (stereo unspecified)
inactive: [2] | [10] | [11] | [12] | [9]
active: [1] 3050 nM | [3] 2700 nM | [4] 2440 nM | [5] 3770 nM | [7] 4110 nM | [8] 46900 nM

O=C(NC(=O)c1c(F)cccc1F)Nc1ccc(OC(F)(F)C(F)OC(F)(F)F)c(Cl)c1 (stereo unspecified)
active: [8] 1970 nM
not listed: [1] | [5] | [7] | [15] | [16]
inactive: all other assays above

CCOC1Oc2ccc(OS(C)(=O)=O)cc2C1(C)C (stereo unspecified)
active: [3] 5870 nM | [4] 1440 nM | [12] 83000 nM | [15] 84300 nM
inactive: [1] | [2] | [10] | [11] | [5] | [7] | [9]

COC(=O)c1ccccc1S(=O)(=O)NC(=O)N(C)c1nc(C)nc(OC)n1
inactive: [1] | [2] | [10] | [11] | [4] | [5] | [6] | [7]

N#Cc1c(Cl)c(Cl)c(Cl)c(C#N)c1Cl
active: [3] 0.914 nM | [4] 0.962 nM | [9] 45000 nM
not listed: [1] | [11] | [12] | [14] | [15]
inactive: all other assays above

O=C1c2ccccc2C(=O)N1SC(Cl)(Cl)Cl
inactive: [2] | [16] | [10] | [13] | [6] | [14] | [7] | [8] | [9]
